The values that follow come from PubChem BioAssay AID463173 (ICCB-Longwood Screening Facility, Harvard Medical School, 2010).

About 4,300 (8.3%) of roughly 52,000 compounds were called active. The sample holds actives, similar compounds and a random draw of the others, so the mix is not that of the screen. No stated cut-off is given here; in the data, active means survival mostly below about 52% (no sharp cut-off); inactive means mostly above about 56%.

The test system of this experiment is DeltatarO mutant. Put plainly: growth inhibition of S. aureus wild type versus tarO mutant, primary screen, teichoic acid synthesis inhibitors, RN4220, OD600 (AID 463173). Particulars: OD600, 18 h, hits give low values, screened at 18.75 µg/mL (by protocol).
Turning to `CCOc1ccc(S(=O)(=O)NCC(c2ccc(N(C)C)cc2)N2CCc3ccccc32)cc1` (configuration not stated), the survival is 49% (inactive).

For the molecule `COc1cc(/C=C/c2nc(C#N)c(N3CCN(C)CC3)o2)cc(OC)c1OC`, the survival was 73% (inactive).

Take `O=c1oc2ccccc2n1CCCOc1ccccc1Cl`: the survival was 3% (active).

Consider `Cc1cccc(C(CC(=O)NCC2(c3ccccc3)CCCC2)c2ccccc2)c1O` (configuration not stated), for which the survival is 38% (active).

As for `Cc1nc2c(-c3ccccc3)c(C)[nH]n2c(=O)c1Cc1ccc(Br)cc1`, the survival was 7% (active).

As to `COC(=O)C1=CN(CCCN2CCCC2=O)C=C(C(=O)OC)C1c1cccs1`, the survival is 77% (inactive).

On to `CCOc1ccc(C2c3c(oc4ccccc4c3=O)C(=O)N2Cc2ccc3c(c2)OCO3)cc1` (configuration not stated), for which the survival is 36% (active).

Regarding `COc1ccc(Br)cc1CNC(=O)CN1CCSc2ccccc21`, the survival is 88% (inactive).

Take `Cc1cc(NC(=O)N2CC=C(c3c[nH]c4ccccc34)CC2)ccc1Br`: the survival is 81% (inactive).

Consider `CCCOc1ccc(C2c3c(-c4ccccc4O)n[nH]c3C(=O)N2Cc2ccncc2)cc1OCC` (configuration not stated), for which the survival was 90% (inactive).

As to `COCCNC(=O)c1cc(-c2cccc(Cl)c2)on1`, the survival was 134% (inactive).

For the molecule `Cc1ccc(Cn2c(=O)n(CCc3ccccc3)c(=O)c3c(C)c(C)sc32)cc1`, the survival was 24% (inactive).

In the case of `O=C(NCc1ccccc1)c1ccc2c(c1)CCN2S(=O)(=O)c1ccccc1`, the survival is 36% (active).

Regarding `Cc1cccc(CSc2ccc(-c3cccs3)nn2)c1`, the survival was 79% (inactive).

For `COc1cccc(C(=O)Nc2ccc3nc(SCC(=O)N4CCOCC4)sc3c2)c1`, the survival was 65% (inactive).

For `C/C(=C\C(=O)c1cccnc1)Nc1ccccc1O`, the survival was 103% (inactive).

As for `O=C(c1ccc2c(Cl)c3c(nc2c1)CCCC3)N1CCN(c2ccccc2F)CC1`, the survival is -3% (active).

With `Cc1cc(C)cc(C(=O)N(Cc2nc(-c3ccc(Cl)cc3)no2)C(C)C)c1`, the survival was 14% (active).

For `CCN(Cc1ccccc1)C(=O)Cn1c(=O)n(-c2cccc(C)c2)c(=O)c2c1c1cc(OC)ccc1n2C`, the survival was 59% (inactive).

With `COc1ccc(-c2noc(CNC(=O)c3cc(OC)c(OC)c(OC)c3)n2)cc1`, the survival is 55% (inactive).

For the molecule `COc1ccc(NC(=O)c2c(NC(=O)c3ccc(Br)cc3)sc3c2CCCC3)cc1`, the survival was 169% (inactive).

For the molecule `CCOc1ccc(OCC)c(NC(=O)C2CCCN(S(=O)(=O)c3ccc(C)cc3)C2)c1` (configuration not stated), the survival is 60% (inactive).

For the molecule `Cc1ccc(C2=CC(c3c(F)cccc3Cl)n3ncnc3N2)cc1C` (configuration not stated), the survival was 64% (inactive).

With `COc1ccc(Cn2nnnc2C(c2ccccn2)N2CCc3ccccc3C2)cc1` (configuration not stated), the survival was 74% (inactive).

`CC(NC(=O)c1cccc(NC(=O)c2nsc3ccccc23)c1)c1ccccc1` (configuration not stated): the survival was 115% (inactive).

With `CC(=O)c1ccc(NC(=O)CCc2nc(-c3ccc(C)cc3)no2)cc1`, the survival is 67% (inactive).

In the case of `COc1ccc(NC(=O)c2cnn(-c3ccc(F)cc3F)c2C2CCN(C(=O)OC(C)(C)C)CC2)cc1Cl`, the survival was 72% (inactive).

`Cc1oc(-c2cccc(Cl)c2)nc1CS(=O)(=O)CC(=O)NC(C)CCc1ccccc1` (configuration not stated): the survival was 32% (active).

As to `CC(C)CCn1c(SCc2cccc(F)c2)nc2ccsc2c1=O`, the survival is 87% (inactive).

For the molecule `COc1ccc(OCC(=O)NC2CC(=O)N(c3cccc(OC)c3)C2)cc1` (configuration not stated), the survival is 0% (active).

In the case of `CCCCOC(=O)c1ccc(Nc2nc3ccccc3c3nnc(C)n23)cc1`, the survival is 25% (active).

For `COC(=O)c1ccc(Cl)cc1NC(=O)N1CCC(CN2CCCC2)CC1`, the survival was 84% (inactive).

In the case of `O=c1cc2nc(-c3ccccc3)nc(SCc3cccc(Br)c3)n2[nH]1`, the survival was 98% (inactive).

Turning to `Cc1ccccc1C(=O)Nc1nc2c(s1)CC(C(C)(C)C)CC2` (configuration not stated), the survival is 115% (inactive).

For `COc1ccc(C2CC(=O)Nc3c2c(C)nn3-c2nncc(-c3ccc(C)cc3)n2)c(OC)c1OC` (configuration not stated), the survival is 83% (inactive).

In the case of `CCOC(=O)c1c(CC(C)C)csc1NC(C)=O`, the survival was 71% (inactive).

Regarding `Cc1sc(NC(=O)C2c3ccccc3Oc3ccccc32)c(C(=O)OC(C)C)c1C`, the survival was 59% (inactive).

For `Cc1c(CN(C)C(=O)c2cc(-c3ccccc3)nc3ccc(Br)cc23)cnn1C`, the survival is 30% (active).

For the molecule `COCCNC(=O)c1c(NC(=O)c2cc(=O)c3cc(Cl)ccc3o2)sc2c1CCCC2`, the survival was 49% (inactive).

In the case of `COc1ccc(CNC(=O)Cc2c(C(=O)O)c(C)cn2C)cc1`, the survival was 94% (inactive).

For `CCOc1ccc(-c2ccc(NS(=O)(=O)c3cc(C)ccc3OC)cc2)nn1`, the survival was 86% (inactive).

As for `Cc1cccc(NC(=O)C2CCN(S(=O)(=O)c3cccc4nsnc34)CC2)c1`, the survival is 84% (inactive).

For `Cc1nc2nc(NC(=O)c3ccc(F)cc3)[nH]n2c(=O)c1Cc1ccccc1`, the survival was 101% (inactive).

With `COc1ccccc1NC(=O)CSc1nc(-c2ccc(C(C)(C)C)cc2)c(C#N)c(=O)[nH]1`, the survival was 52% (inactive).

Regarding `CC(C)NC(=O)C1CCN(c2nc3ccccc3nc2C(F)(F)F)CC1`, the survival was 101% (inactive).

On to `CCOc1ccc(NC(=O)Cn2c(=O)n(Cc3nc(-c4ccccc4)no3)c(=O)c3cc4c(cc32)OCO4)cc1`, for which the survival was 89% (inactive).

As to `CC(C(=O)NCc1ccccc1)N1Cc2ccccc2C1=O` (configuration not stated), the survival is 95% (inactive).

On to `O=C(NCc1cccc(Cl)c1)c1ccc2c(Cl)c3c(nc2c1)CCCC3`, for which the survival was 48% (inactive).

For `COc1ccc(CN2CCc3nc(N4CCN(c5ccc(F)cc5)CC4)ncc3C2)c(OC)c1OC`, the survival was 119% (inactive).

Consider `COc1ccccc1N1CCN(C(=O)CSc2nc3ccccc3nc2Cc2ccc(F)cc2)CC1`, for which the survival is 95% (inactive).

Take `CS(=O)(=O)N1CCc2cc(C(=O)Nc3ccc(C(F)(F)F)cc3)ccc21`: the survival was 76% (inactive).

With `CCCN(CCC)CCCNC(=O)C1CCN(c2nc3ccc(CC)cc3s2)CC1`, the survival is 54% (inactive).

Regarding `COc1ccccc1Cn1ccn(Cc2c(F)cccc2Cl)c(=O)c1=O`, the survival is 110% (inactive).

For `O=C(Nc1cc2c(cc1C(=O)c1ccccc1Cl)OCCO2)c1ccccc1`, the survival is 113% (inactive).

For the molecule `Cc1cc(Nc2ccccc2C)n2nc(Cc3ccc(Cl)cc3)nc2n1`, the survival is 64% (inactive).

For `CC1=C(C(=O)Nc2cc(C)ccc2C)C2(CCCCCC2)OC1=O`, the survival is 89% (inactive).

Turning to `Cc1c(Cl)cccc1-c1ccc(C(=O)Nc2ccc3oc(-c4cccnc4)nc3c2)o1`, the survival was 55% (inactive).
